Pf Dd2 growth: Plasmodium falciparum Dd2 growth inhibition. P. falciparum Dd2 growth, SYBR Green, 72 h. Potency, µM (highest dose often 28.9 µM), most hits filed as inhibitors. 120,000 compounds, 4.3% hits. AID 1347417; active = well fitted inhibition curve with a large enough effect; also: nearly all actives have a fitted effect of over 65% in size
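Readout: SYBR Green fluorescence, 485 nm excitation, 535 nm emission, after ~16 h lysis at 37C. Before that, Dd2-infected red cells (2.5% hematocrit) grew 72 h with compound, 29 uM top final concentration.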
Numbers stand for hits; – = inactive; [ ] = dose if it differs, or a comment. The full list was thinned out, with hits kept by preference.

SMILES	Pf Dd2 growth
O=C(Nc1ccccc1)C1CC(c2ccccc2)CN(C(=O)NCc2ccccc2)C1 (stereo not given)	–
Cc1cccc(-c2ccc(CN)cc2)c1	11µM
Cc1ccc(NC(=O)N2CCC(CCNC(=O)c3cccc(F)c3)CC2)cc1F	13µM
O=C(NCc1ccco1)c1ccc(Cn2c(SCc3ccc(F)cc3)nc3cccnc32)cc1	–
O=C1c2c(nc(CNCc3cnccn3)n2Cc2ccccc2)NCCN1Cc1cccc(Cl)c1	2.2µM
COc1cccc(N2CCN(C(=O)c3cnn(C(C)(C)C)c3C3CCN(C(=O)OC(C)(C)C)CC3)CC2)c1	13µM
O=C1Nc2ccccc2CC12CCN(Cc1ccc(OC(F)(F)F)cc1)C2 (stereo not given)	11µM
Cc1ccc(NC(=O)Cn2c(C)cc3nc4n(c(=O)c32)CCCCC4)c(C)c1	–
CCNC(=O)N1CCC(Cc2ncc(C)n2C(C)C)C1 (stereo not given)	–
O=C(Nc1ccc2c(c1)OCCO2)C1CN(S(=O)(=O)C2CC2)CC12CCCCC2 (stereo not given)	3.16µM
Cc1nccc(-c2ccccc2)c1C(=O)N(C)Cc1csc(C(C)C)n1	–
COc1ccc(Nc2nccc3c(=O)cc(N4CCOCC4)oc23)cn1	–
COc1ccc(Cl)cc1S(=O)(=O)NC1CCc2n[nH]c(=O)n2CC1 (stereo not given)	–
COCCNC(=O)Cn1cnc2sc(C)c(S(=O)(=O)N3CCN(c4ccccc4OC)CC3)c2c1=O	–
Cc1nnnn1CC(=O)Nc1nn(Cc2ccccc2)c2cccc(OC(C)C)c12	–
CN(C)[C@@H]1CN(C2CCSCC2)CC[C@@H]1CNC(=O)C1CC1	–
Cc1cc(C)n2nc(CC(=O)NCc3cc(-c4ccco4)on3)nc2n1	–
NC(=O)c1ccc(CC2CCN(C(=O)c3cnccn3)CC2)cc1	–
CC(C)COc1ccc(C(=O)N2CCN(CCc3ccncc3)CC2)cc1	–
O=C(NCc1ccc2c(c1)CCN2C(=O)c1ccc(F)cc1)c1ccc(Br)o1	11µM
COCCN1CCC(N2CCN(C(=O)c3ccc(C)cc3)CC2)C1=O (stereo not given)	–
CCCCN1C(=O)c2ccccc2C(C(=O)NC(C)C)C12CCCCC2 (stereo not given)	–
COC(=O)[C@@H]1Cc2nc[nH]c2CN1Cc1ccc(C(=O)O)cc1	–
CCOC(=O)C1CCN(S(=O)(=O)c2cc3c4c(c2)C(C)C(=O)N4CCC3)CC1 (stereo not given)	–
Cc1ncc2c(c1CNC(=O)c1ccccc1-c1nn[nH]n1)CCNC2	–
SMILES	Pf Dd2 growth
CNCc1cccn1C	–
CCCN1CCC2(CC1)Cc1ccccc1CN(C(=O)C(C)C)C2	–
Clc1ccc2nc(-c3ccc(Br)o3)c(Nc3ccc4c(c3)OCCO4)n2c1	–
COc1cncc([C@@H](NS(=O)(=O)c2cnn(C)c2)C2CC(O)C2)c1 (stereo not given in full)	–
Cc1ccc(S(=O)(=O)c2nnn3c2nc(NC(C)C)c2cc(Cl)ccc23)cc1C	–
Cc1ccc(C)c(NC(=O)c2nc(S(C)(=O)=O)ncc2N(Cc2ccc(C(C)(C)C)cc2)Cc2ccco2)c1	2.5µM
O=C(CCc1cc2n(n1)CCCNC2)N1CCCN(c2ccncc2)CC1	–
O=Cc1ccc(-c2cccc(Cl)c2)cc1	–
COc1ccc(Cn2c(SCc3ccc(C(=O)NC4CCCCC4)cc3)nc3ccncc32)cc1	7.9µM
CCN(CCOC)Cc1cn(C)nc1-c1ccc(C2CCCCC2)cc1	10µM
COc1cccc(CSc2nc(-c3ccccc3OC)nc3c2Cc2c(CO)cnc(C)c2O3)c1	5.01µM
Cc1cccc(CN2CCC(CNc3ncnc4onc(-c5ccc(Cl)cc5)c34)CC2)c1	–
COc1ccc2c(CNCc3ccccc3OC)c(C(=O)O)n(Cc3ccc(F)cc3Cl)c2c1	–[0.0462 µM]
O=C(NC1CC1)C1CCc2nnc(-c3cccc(C(F)(F)F)c3)n21 (stereo not given)	–
CN1C[C@H](NC(=O)Nc2ccccc2)CCC[C@@H](C(=O)NCc2cc(F)cc(F)c2)CC1=O	–
CN(Cc1ccc(-c2ccccc2)cc1)Cc1cccc(OC(F)(F)F)c1	–
CCOc1ccc(NC(=O)CCn2ccn3nc4c(c3c2=O)CCCC4)cc1	–
COC[C@@]12CC[C@@H](N3CCOCC3)C[C@H]1CCN(c1nccc(NC(C)C)n1)C2	–
CCc1ccc2nc(N3CCC(C(=O)O)CC3)sc2c1	–
NCc1cc(NC(=O)c2ccccn2)cc(C(=O)N2CC[C@H]3CNC[C@H]32)c1	–
CCC[C@H]1C[C@H]1C(=O)N1CCC2(CCC(=O)N(CC(N)=O)C2)CC1	–
Cc1ccc(NCc2cccn2-c2nnc(N3CCC(C(=O)NC(C)C)CC3)s2)cc1	–
O=C1CCCN1CCCN1C(=O)[C@H]2CN(Cc3ccc(F)c(Cl)c3)C[C@H]2C1=O	–
Fc1ccc(-c2noc(-c3ncn4c3COC(c3ccccc3Cl)C4)n2)cc1 (stereo not given)	–
CC(C)(C)c1ccc(-c2cc(C[C@H]3CNCC[C@H]3CC(=O)Nc3ccccc3)no2)cc1	–
SMILES	Pf Dd2 growth
Cc1ccc(CSc2nc(-c3ccccc3C)nc3c2Cc2c(CO)cnc(C)c2O3)cc1	5µM
COc1ccc(C[C@H](NC(=O)[C@@]2(O)C[C@@H](O)[C@H](O)[C@@H](NS(=O)(=O)c3cccc(C(F)(F)F)c3)C2)C(N)=O)cc1	–
COc1ccc(-n2nc(C3CCN(C(=O)c4ccccc4)CC3)[nH]c2=O)cc1	–
CC(=O)N1CCN(CC[C@@H]2CC[C@H](O)[C@@H](C(=O)N3CCOCC3)O2)CC1	–
COCCc1nncn1C1CCN(S(=O)(=O)c2ccc(F)c(C)c2)CC1	–
O=C(O)CN1CCN(Cc2ccc(OCCc3ccccc3)cc2)CC1=O	–
CCOC(=O)C1CCN(c2c(C(=O)c3ccc(OC)cc3)cnc3ccccc23)CC1	8.9µM
O=C(CN1C(=O)CCSc2ccccc21)Nc1ccccc1F	–
COc1ccccc1NC(=O)CN1CCC(O)(c2ccc(C)cn2)CC1	–
CCOc1ccc(NC(=O)Cn2c(-c3cnccn3)nc(C)c(C)c2=O)cc1	–
O=C(Nc1cccc(Cl)c1)N1CCOC(CN(CC2CC2)C(=O)c2cccc(F)c2)C1 (stereo not given)	4.5µM
Cc1nc2nncn2c(Nc2ccc(F)cc2)c1C	–
Cc1ccc(-c2nc(C(=O)NC(C)c3ccc(F)cc3)no2)cc1 (stereo not given)	–
COc1cccc(CN2C(=O)C3(CCOCC3)CC2c2nnnn2C(C)(C)C)c1OC (stereo not given)	–
O=C(NC1CC1)[C@@H]1C[C@H](Oc2cccnc2)CN1S(=O)(=O)c1cccc(F)c1	–
COc1ccc(-n2ncc(C(=O)N3CCN(c4ncccn4)CC3)c2C2CCN(C(=O)OC(C)(C)C)CC2)cc1	–
CC(C)C[C@@H]1N[C@H](C(=O)N2CCOCC2)Cc2cn(CC3CC3)c3cccc1c23	–
COc1cccc(CN(C)C(C)c2cccs2)c1 (stereo not given)	–
Cc1cc2nc3n(c(=O)c2n1CC(=O)NCCc1ccc(Cl)cc1)CCCCC3	–
COC1C(=O)N(c2cccc(F)c2)C12CCN(C(=O)c1cnc(C)cn1)CC2 (stereo not given)	–

Bioassay records as filed in PubChem BioAssay.
